Screens as filed in PubChem BioAssay.
TTR transcr act = TTR transcription activation, primary screen. SH-SY5Y TTR promoter Gaussia luciferase, luminescence; 100% = recombinant luciferase protein wells. activation, % at 16.7 µM. 92,000 tested, 1.3% active;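 active = activation above the mean of all tested compounds plus 3 SD, cut at about 9.5% in these data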;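 also: cells exposed to compounds for one day before reading; 0% = median of all test compound wells on the plate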
HuH7 TTR inh = HuH7 TTR transcription inhibition, counter-screen | HuH7 TTR promoter-Gaussia luciferase reporter, luminescence | shares compounds with TTR transcr act | inhibition, % at 16.7 µM | 1,100 tested, 4% active;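 active = average inhibition above the solvent-only control wells' mean plus 3 SD, cut at about 15% in these data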;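 also: 0% = cells with DMSO only and 100% = cells with inhibitor control FD; inhibitors lower well luminescence so higher value means more inhibition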
TTR up confirm = confirmation of human transthyretin transcription activators. shares compounds with TTR transcr act. SHSY5Y TTR promoter Gaussia luciferase, luminescence; 100% = purified Lucia enzyme wells, no cells. activation, % at 16.7 µM. 1,100 tested, under 10 active. AID 1117280;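 active = mean activation above a set limit taken from the earlier primary screen, cut at about 11% in these data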;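 also: 0% = DMSO-treated cells and 100% = recombinant Lucia luciferase without cells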
Numbers without * were called inactive. The entries come from a sample that favours hits as a whole.

SMILES	TTR transcr act	others
CCOc1ccc(CCNC(=O)Cc2ccccc2)cc1OCC	1
Cc1ccccc1C1CCC2(CCC(=O)N2CC[C@@H](O)c2ccccc2)CC1 (stereo not given in full)	-2
CC1=C(C(=O)Nc2ccc(C)cc2)C(c2ccc(N(C)C)cc2)NC(=O)N1 (stereo not given)	1
C#CCNC(=O)C[C@H]1C(=O)N(Cc2ccc(OC)cc2)C2=CCCCC[C@@]21C(=O)OC	-1
C#CCOCCOCCOCCNc1nc(N2CCN(C(=O)[C@H](CCC(=O)O)n3cc([C@@H](N)CC(N)=O)nn3)CC2)nc(N2CCN(C(=O)[C@H](CCC(=O)O)n3cc([C@@H](N)CC(N)=O)nn3)CC2)n1	0
Cc1cc(C)c(OCC(=O)Nc2ccccc2N2CCOCC2)c(C)c1	-2
Cc1cccc(OCC(=O)OCC(=O)c2c(N)n(C)c(=O)n(C)c2=O)c1C	0
CCN(C(=O)[C@@H](C)[C@@H](O)c1ccc2ccccc2c1)c1ccccc1	-1
COc1cccc(CNc2ccc(F)c(Cl)c2)c1O	13*	HuH7 TTR inh=-13;TTR up confirm=0
CCOC(=O)[C@]12CCCC=C1N(CCCOC)C(=O)[C@@H]2CC(=O)NCc1ccccc1	-1
COC(=O)[C@]1(Cc2ccccc2)N[C@H](CN(C)C(=O)Nc2ccc(OC)cc2)[C@@H]2C(=O)N(Cc3ccccc3)C(=O)[C@@H]21	-2
COc1cccc(N2C(=O)CC(N3CCN(C(=O)c4ccco4)CC3)C2=O)c1 (stereo not given)	-1
CCOC(=O)Cn1nc(-c2ccccc2)ccc1=O	0
CCC[C@H]1[C@@H](OC(=O)NC2CCCCC2)CC[C@@]23CCCN2C(=O)CCC[C@@H]13	-2
Cc1cc(C(=O)OCC(=O)N2CCOCC2)c(C)n1-c1ccccc1	0
CC(CCCCCCCCC(=O)O)N(CCO)C(=O)OC(C)(C)C (stereo not given)	10*	HuH7 TTR inh=-5;TTR up confirm=0
Cc1c(C2(O)CCCCC2)[nH]c2ncccc12	11*	HuH7 TTR inh=-16;TTR up confirm=0
